Data from PubChem BioAssay AID1159580 (chemical genetic matrix, 2015).
The campaign covered roughly 5,500 compounds. About 2,000 (36%) were called active. Inconclusive results (about 18%) are left out. Cut-off read from the data, not from the text of the source: active = normalized growth mostly below about 0.91 (no sharp cut-off); inconclusive = no clear call, values can overlap the other calls; inactive = mostly above about 0.92. The list shows a part of the results.

Assay: chemical genetic growth profiling, strain panel (AID 1159580);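 note: tested at 20 µM; growth read once vehicle control cultures reached saturation at 30 °C; 1 = growth at the plate median or of vehicle wells; lower values mean less growth of the strain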
Conditions: S. cerevisiae deletion strains, growth OD

Measured: normalized growth

O=C1Nc2ccccc2/C1=N/N=C\c1ccccc1Cl
active: locus YHR030C, strain SLT2, stronger effect = lower value 0.83 | locus YLR113W, strain HOG1, stronger effect = lower value 0.708
inactive: locus YAR019C, strain CDC15, stronger effect = lower value 0.975 | locus YBL105C, strain PKC1, stronger effect = lower value 0.967 | locus YBR135W, strain CKS1, stronger effect = lower value 0.986 | locus YBR136W, strain MEC1, stronger effect = lower value 0.966 | locus YBR160W, strain CDC28, stronger effect = lower value 0.972 | locus YDL017W, strain CDC7, stronger effect = lower value 0.97 | locus YDL028C, strain MPS1, stronger effect = lower value 0.97 | locus YDL101C, strain DUN1, stronger effect = lower value 0.97 | locus YDL108W, strain KIN28, stronger effect = lower value 0.969 | locus YDL132W, strain cdc53, stronger effect = lower value 0.977 | locus YDL214C, strain PRR2, stronger effect = lower value 0.92 | locus YDR052C, strain DBF4, stronger effect = lower value 0.968 | locus YDR054C, strain cdc34, stronger effect = lower value 0.97 | locus YDR226W, strain ADK1, stronger effect = lower value 0.987 | locus YDR477W, strain SNF1, stronger effect = lower value 0.909 | locus YER123W, strain YCK3, stronger effect = lower value 0.85 | locus YER133W, strain GLC7, stronger effect = lower value 0.928 | locus YFL009W, strain cdc4, stronger effect = lower value 0.978 | locus YFL029C, strain CAK1, stronger effect = lower value 0.982 | locus YFR003C, strain YPI1, stronger effect = lower value 0.966 | locus YFR019W, strain FAB1, stronger effect = lower value 0.935 | locus YFR028C, strain CDC14, stronger effect = lower value 0.987 | locus YGR040W, strain KSS1, stronger effect = lower value 0.903 | locus YGR052W, strain FMP48, stronger effect = lower value 0.838 | locus YGR092W, strain DBF2, stronger effect = lower value 0.867 | locus YHR079C, strain IRE1, stronger effect = lower value 0.906 | locus YHR082C, strain KSP1, stronger effect = lower value 0.918 | locus YHR205W, strain SCH9, stronger effect = lower value 0.858 | locus YIL147C, strain SLN1, stronger effect = lower value 0.973 | locus YJL095W, strain BCK1, stronger effect = lower value 0.798 | locus YJL128C, strain PBS2, stronger effect = lower value 0.925 | locus YJL157C, strain FAR1, stronger effect = lower value 0.928 | locus YJR016C, strain ILV3, stronger effect = lower value 0.986 | locus YJR066W, strain TOR1 (second series), stronger effect = lower value 0.916 | locus YJR066W, strain TOR1, stronger effect = lower value 0.9 | locus YKL048C, strain ELM1, stronger effect = lower value 0.901 | locus YKL067W, strain YNK1, stronger effect = lower value 0.896 | locus YKL101W, strain HSL1, stronger effect = lower value 0.893 | locus YKL193C, strain SDS22, stronger effect = lower value 0.971 | locus YKL203C, strain TOR2, stronger effect = lower value 0.954 | locus YLR133W, strain CKI1, stronger effect = lower value 0.916 | locus YLR403W, strain SFP1, stronger effect = lower value 0.902 | locus YML070W, strain DAK1, stronger effect = lower value 0.897 | locus YMR001C, strain CDC5, stronger effect = lower value 0.976 | locus YMR205C, strain PFK2 (second series), stronger effect = lower value 0.887 | locus YMR277W, strain FCP1, stronger effect = lower value 0.972 | locus YNL006W, strain LST8, stronger effect = lower value 0.974 | locus YNL020C, strain ARK1, stronger effect = lower value 0.896 | locus YNL161W, strain CBK1, stronger effect = lower value 0.976 | locus YNL183C, strain NPR1, stronger effect = lower value 0.841 | locus YNL207W, strain RIO2, stronger effect = lower value 0.974 | locus YNL222W, strain SSU72, stronger effect = lower value 0.979 | locus YNL307C, strain MCK1 (second series), stronger effect = lower value 0.855 | locus YOL078W, strain AVO1, stronger effect = lower value 0.968 | locus YOL136C, strain PFK27, stronger effect = lower value 0.904 | locus YOR061W, strain CKA2, stronger effect = lower value 0.888 | locus YOR119C, strain RIO1, stronger effect = lower value 0.93 | locus YOR231W, strain MKK1, stronger effect = lower value 0.823 | locus YOR329C, strain SCD5, stronger effect = lower value 0.965 | locus YPL031C, strain PHO85, stronger effect = lower value 0.877 | locus YPL153C, strain RAD53, stronger effect = lower value 0.915 | locus YPL204W, strain HRR25, stronger effect = lower value 0.888 | locus YPL209C, strain IPL1, stronger effect = lower value 0.977 | locus YPL256C, strain CLN2, stronger effect = lower value 0.907 | locus YPR025C, strain CCL1, stronger effect = lower value 0.97 | locus YPR106W, strain ISR1, stronger effect = lower value 0.97 | locus YPR111W, strain DBF20, stronger effect = lower value 0.963 | strain NNK1, stronger effect = lower value 0.967 | strain TSCII, stronger effect = lower value 0.976
